Experimental data published in PubChem BioAssay.
Activity calls are given as the source filed them. Unless noted, the rule behind the calls is not given here.

How the values were obtained:
[1] = tested on: Wnt5a (protein binding on small-molecule microarray); assay: small molecules binding Wnt5a protein – biophysical, small-molecule microarray, 635/667 nm fluorescence, primary screen (AID 1142); details: 635 nm fluorescence, higher = more signal;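 note: fluorescence read at 667 nm with signal to noise per printed feature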
[2] = ATP-based viability of Huh7 replicon cells – cell-based, CellTiter-Glo luminescence, basal, 48 h, cytotoxicity control for HCV replication inhibitor project, primary screen (AID 1143); details: higher = more signal, called active from +8 up or from −8 down;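 note: Huh7 hepatoma cells carrying a hepatitis C replication reporter with no stimulus; test concentration not given here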
[3] = Pseudomonas biofilm growth suppression – PAO1 strain, BacTiter-Glo luminescence, LB-PBS, primary screen (AID 1144); details: P. aeruginosa PAO1 biofilm, 12 h, higher = more signal
[4] = basal CRE-LacZ reporter activity in PC12 – cell-based, unstimulated, primary screen (AID 1145); details: no forskolin, luminescence, 4.5 h, higher = more signal, called active from +8 up or from −8 down
[5] = forskolin-driven CRE-LacZ activity in PC12 – cell-based, CRE-LacZ reporter, forskolin-stimulated, primary screen (AID 1146); details: luminescence, 4.5 h, higher = more signal, called active from +8 up or from −8 down;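 note: PC12 cells with 6xCRE LacZ reporter stimulated by forskolin 10 µM; beta-galactosidase reporter signal reflecting CREB driven transcription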
[6] = biological target: Streptavidin (Streptomyces avidinii) (UniProt P22629); assay: compounds binding control protein streptavidin – biophysical, small-molecule microarray, 635/667 nm fluorescence, artefact control for SMM compound annotation, primary screen (AID 1147); details: higher = more signal;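 note: signal reflects streptavidin binding to arrayed compounds as a control protein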
Sequence of Streptavidin (Streptomyces avidinii) (P22629 whole entry, looked up): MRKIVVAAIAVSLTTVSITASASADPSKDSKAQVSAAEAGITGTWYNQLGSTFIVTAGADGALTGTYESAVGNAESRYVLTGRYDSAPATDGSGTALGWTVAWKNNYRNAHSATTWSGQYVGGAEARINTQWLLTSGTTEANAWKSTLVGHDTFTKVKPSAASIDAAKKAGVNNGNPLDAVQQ

[7] = probe aInhba binding on compound microarray – biochemical, small-molecule microarray, 635/667 nm fluorescence, primary screen (AID 1148); details: higher = more signal;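 note: score merges 667nm spot fluorescence with signal-to-noise for antibody binding to printed compounds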
Torsin-1A (Homo sapiens) [8] = biological target: Torsin-1A (Homo sapiens) (UniProt O14656); assay: TOR1A wild-type binding on microarray – cell lysate, small-molecule microarray, lysate, 635/667 nm, primary screen (AID 1149); details: COS7 hTOR1A-WT lysate, 635 nm fluorescence, higher = more signal
Sequence of Torsin-1A (Homo sapiens) (O14656 whole entry, looked up): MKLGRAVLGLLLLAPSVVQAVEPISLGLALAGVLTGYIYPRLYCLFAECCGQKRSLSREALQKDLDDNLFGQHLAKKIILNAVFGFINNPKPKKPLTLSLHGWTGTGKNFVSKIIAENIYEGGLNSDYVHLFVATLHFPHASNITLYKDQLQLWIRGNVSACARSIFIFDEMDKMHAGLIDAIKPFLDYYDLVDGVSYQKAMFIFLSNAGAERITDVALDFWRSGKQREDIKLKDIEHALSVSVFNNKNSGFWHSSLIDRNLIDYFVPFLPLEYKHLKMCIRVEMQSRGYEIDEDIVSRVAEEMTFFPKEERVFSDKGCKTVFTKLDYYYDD

Torsin-1A (Homo sapiens) [9] = biological target: Torsin-1A (Homo sapiens) (UniProt O14656); assay: torsin A mutant lysate binding on microarrays – cell lysate, small-molecule microarray, COS7 lysate, 635/667 nm fluorescence, primary screen (AID 1150); details: COS7 hTOR1A mutant lysate, 635 nm fluorescence, higher = more signal;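 note: score pools 667 nm emission and signal to noise measuring lysate protein binding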
[10] = tested on: Sonic hedgehog protein (Shh); assay: Sonic hedgehog microarray binding compounds – biochemical, small-molecule microarray, 635/667 nm fluorescence, primary screen (AID 1151); details: 635 nm fluorescence, higher = more signal;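 note: Shh protein binding to compounds spotted on small-molecule microarray slides; score combines spot fluorescence intensity with signal-to-noise across triplicate slides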
[11] = optical density shifts of acrAB sulA E. coli – strain DRC41, OD650, 48 h, E. coli filamentation inducer project, primary screen (AID 1152); details: higher = more signal, called active from +8 up or from −8 down;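 note: E. coli MC1000 strain DRC41 lacking acrAB efflux pump and sulA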
[12] = probe aLefty1 binding on compound microarray – biochemical, small-molecule microarray, 635/667 nm fluorescence, primary screen (AID 1153); details: higher = more signal;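 note: score merges spot fluorescence with signal-to-noise ratio from the scanned slide images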
[13] = plasmodial surface anion channel blockers, osmotic lysis – cell-based, P. falciparum Indochina, OD700, 1 h, primary screen (AID 1154); details: P. falciparum Indochina infected RBC osmotic lysis, higher = more signal, called active from +8 up or from −8 down
[14] = plasmodial surface anion channel blockers, osmotic lysis – cell-based, P. falciparum Indochina, OD700, 2 h, primary screen (AID 1155);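 note: lysis reports solute entry through the parasite surface anion channel PSAC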; details: P. falciparum Indochina infected erythrocytes, higher = more signal, called active from +8 up or from −8 down
[15] = changes in parasitized red cell lysis, either direction – P. falciparum Indochina, OD700, 3 h, PSAC antagonist project, primary screen (AID 1156); details: P. falciparum-infected erythrocytes, osmotic lysis, higher = more signal, called active from +8 up or from −8 down
[16] = plasmodial surface anion channel blockers, osmotic lysis – cell-based, P. falciparum Indochina, OD700, 18 h, primary screen (AID 1157); details: P. falciparum Indochina infected erythrocytes, osmotic lysis OD700, 18 h; higher = more signal, called active from +8 up or from −8 down
[17] = S6 kinase pathway phospho-S6 level changes – cell-based, A549, cytoblot, luminescence, serum-stimulated, primary screen (AID 1158); details: 5 h, higher = more signal;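 note: serum-stimulated A549 lung adenocarcinoma cells; signal is phosphorylated S6 detected by cytoblot immunostaining with HRP secondary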
[18] = biological target: NADPH oxidase 2 (Homo sapiens) (UniProt P04839); assay: compounds shifting NOX2 Amplex Red fluorescence – cell-based, HEK293-NOX2, PMA-stimulated, NOX inhibitor project, primary screen (AID 1159); details: 45 min, higher = more signal, called active from +8 up or from −8 down; note: test concentration not given here
Sequence of NADPH oxidase 2 (Homo sapiens) (P04839 whole entry, looked up): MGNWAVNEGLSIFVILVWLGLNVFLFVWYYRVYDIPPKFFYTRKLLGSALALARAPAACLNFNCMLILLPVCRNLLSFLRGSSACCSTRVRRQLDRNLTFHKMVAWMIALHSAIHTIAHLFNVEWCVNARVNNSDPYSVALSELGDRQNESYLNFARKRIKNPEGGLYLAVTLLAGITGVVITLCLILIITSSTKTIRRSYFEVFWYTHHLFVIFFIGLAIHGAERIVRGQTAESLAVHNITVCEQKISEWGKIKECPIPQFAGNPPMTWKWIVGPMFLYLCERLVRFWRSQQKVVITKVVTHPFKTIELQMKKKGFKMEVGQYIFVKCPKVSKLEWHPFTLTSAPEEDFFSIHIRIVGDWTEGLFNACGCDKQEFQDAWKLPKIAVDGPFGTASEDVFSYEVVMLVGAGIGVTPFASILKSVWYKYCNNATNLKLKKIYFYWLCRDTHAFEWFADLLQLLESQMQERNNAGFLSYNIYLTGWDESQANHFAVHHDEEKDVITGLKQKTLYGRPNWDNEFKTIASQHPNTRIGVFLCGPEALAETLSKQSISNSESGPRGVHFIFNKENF

[19] = biological target: NADPH oxidase 4 (Homo sapiens) (UniProt Q9NPH5); assay: compounds shifting NOX4 Amplex Red fluorescence – cell-based, HEK293-NOX4, tetracycline-induced, NOX inhibitor project, primary screen (AID 1160); details: HEK293-NOX4, Amplex Red H2O2 fluorescence, 45 min; higher = more signal, called active from +8 up or from −8 down
Sequence of NADPH oxidase 4 (Homo sapiens) (Q9NPH5 whole entry, looked up): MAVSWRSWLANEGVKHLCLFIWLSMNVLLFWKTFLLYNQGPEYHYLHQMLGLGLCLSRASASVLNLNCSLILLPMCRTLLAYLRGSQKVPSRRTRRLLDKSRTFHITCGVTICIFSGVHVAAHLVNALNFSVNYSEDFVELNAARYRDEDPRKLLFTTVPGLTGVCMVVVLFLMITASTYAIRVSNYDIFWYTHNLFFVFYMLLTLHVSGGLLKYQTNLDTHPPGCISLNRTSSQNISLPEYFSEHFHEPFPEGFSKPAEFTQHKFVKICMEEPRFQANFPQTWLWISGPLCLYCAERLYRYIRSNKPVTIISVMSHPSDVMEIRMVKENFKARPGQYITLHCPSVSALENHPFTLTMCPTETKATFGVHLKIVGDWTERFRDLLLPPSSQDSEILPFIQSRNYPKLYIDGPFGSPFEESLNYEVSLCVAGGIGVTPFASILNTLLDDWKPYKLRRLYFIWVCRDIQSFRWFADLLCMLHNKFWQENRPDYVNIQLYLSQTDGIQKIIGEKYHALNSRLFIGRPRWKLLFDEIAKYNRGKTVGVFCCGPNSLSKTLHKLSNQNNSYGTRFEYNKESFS

[20] = biological target: NADPH oxidase 5 (Homo sapiens) (UniProt Q96PH1); assay: compounds shifting NOX5 Amplex Red fluorescence – cell-based, HEK293-NOX5, NOX inhibitor project, primary screen (AID 1161); details: HEK293-NOX5, ionomycin, 45 min, higher = more signal
Sequence of NADPH oxidase 5 (Homo sapiens) (Q96PH1 whole entry, looked up): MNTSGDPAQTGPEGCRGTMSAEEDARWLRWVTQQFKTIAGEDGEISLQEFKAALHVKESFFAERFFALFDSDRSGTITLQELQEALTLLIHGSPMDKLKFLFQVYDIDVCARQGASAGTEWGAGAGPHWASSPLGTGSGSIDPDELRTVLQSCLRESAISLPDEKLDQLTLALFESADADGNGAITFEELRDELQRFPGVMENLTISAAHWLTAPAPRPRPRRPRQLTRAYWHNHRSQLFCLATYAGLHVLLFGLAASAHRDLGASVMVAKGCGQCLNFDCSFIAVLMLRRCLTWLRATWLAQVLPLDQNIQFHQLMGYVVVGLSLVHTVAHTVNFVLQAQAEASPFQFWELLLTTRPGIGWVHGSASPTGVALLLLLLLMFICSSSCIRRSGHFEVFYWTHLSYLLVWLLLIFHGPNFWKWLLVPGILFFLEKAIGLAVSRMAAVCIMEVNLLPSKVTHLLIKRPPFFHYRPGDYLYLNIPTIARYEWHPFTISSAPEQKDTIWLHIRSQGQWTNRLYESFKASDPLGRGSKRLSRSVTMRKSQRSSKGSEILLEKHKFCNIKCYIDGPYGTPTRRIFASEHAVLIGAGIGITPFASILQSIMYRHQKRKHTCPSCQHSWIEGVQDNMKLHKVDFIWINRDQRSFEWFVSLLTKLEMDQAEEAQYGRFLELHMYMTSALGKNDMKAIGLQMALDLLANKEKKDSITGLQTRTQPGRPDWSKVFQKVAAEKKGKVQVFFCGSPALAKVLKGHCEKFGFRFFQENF

SMILES | composite z-score [1] | z-score [2] | z-score [3] | z-score [4] | z-score [5] | composite z-score [6] | composite z-score [7] | composite z-score (Torsin-1A (Homo sapiens) [8]) | composite z-score (Torsin-1A (Homo sapiens) [9]) | composite z-score [10] | z-score [11] | composite z-score [12] | z-score [13] | z-score [14] | z-score [15] | z-score [16] | z-score [17] | z-score [18] | z-score [19] | z-score [20]
O=C1O[C@H](c2ccccc2)[C@H](c2ccccc2)N2[C@H]1[C@@H](C(=O)N1CCN(c3ncccn3)CC1)[C@]1(C(=O)Nc3ccc(C#CC4(O)CCCCCC4)cc31)[C@H]2c1ccc(OCCO)cc1 | 1.4 | -0.69 (inactive) | -1.09 (inactive) | -0.698 (inactive) | -0.509 (inactive) | 2.76 | 1.05 | 0.801 | 1.74 | 2.02 | -0.735 (inactive) | 1.66 | 8.14 (active) | 2.41 (inactive) | 1.76 (inactive) | 1.33 (inactive) | -0.274 | 1.28 (inactive) | 1.11 (inactive) | 1.35
CN1C(=O)C2C=CC(C(O)c3ccccn3)N(N(c3ccccc3)c3ccccc3)C2C1=O (stereo not given) | 0.485 | 0.346 (inactive) | -1.26 (inactive) | 0.0569 (inactive) | -0.164 (inactive) | -0.0902 | 0.167 | 0.678 | 0.291 | 0.424 | -1.06 (inactive) | 0.0774 | 1.5 (inactive) | 1.14 (inactive) | 0.303 (inactive) | 1.05 (inactive) | -0.618 | -0.486 (inactive) | -1.94 (inactive) | -2.33
CCCCCCCCCCC(O)C1C=CC2C(=O)N(C)C(=O)C2N1Nc1ccc([N+](=O)[O-])cc1[N+](=O)[O-] (stereo not given) | 0.218 | -0.646 (inactive) | 0.322 (inactive) | 0.44 (inactive) | 0.932 (inactive) | 1.12 | 0.211 | -0.257 | 0.565 | -0.412 | -1.97 (inactive) | 0.407 | 13.8 (active) | 4.31 (inactive) | -0.607 (inactive) | 2.59 (inactive) | -0.506 | 0.402 (inactive) | 0.328 (inactive) | -0.414
O=C(N1CCCCC1)[C@@]1(CCS(=O)(=O)c2ccccc2)COC(c2ccc(OCCCO)cc2)=N1 | 1.17 | -2.3 (inactive) | 0.514 (inactive) | 0.62 (inactive) | -0.334 (inactive) | 1.31 | 0.421 | 1.19 | 0.496 | 0.447 | 0.641 (inactive) | 0.457 | 27.3 (active) | 21.1 (active) | 2.47 (inactive) | 2.93 (inactive) | -0.436 | -1.53 (inactive) | 0.675 (inactive) | 0.885
Cc1cc(C)cc(N2C(=O)CSC2c2cccc([N+](=O)[O-])c2)c1 (stereo not given) | 0.423 | -0.894 (inactive) | 0.75 (inactive) | -0.438 (inactive) | -1.04 (inactive) | 1.2 | 0.0506 | 0.337 | 0.526 | 0.899 | 0.421 (inactive) | -0.0046 | 0.385 (inactive) | -0.414 (inactive) | 0.652 (inactive) | -0.237 (inactive) | -0.261 | -1.02 (inactive) | -0.364 (inactive) | 0.483
